# Experimental data published in PubChem BioAssay (NCI).
# Compounds without any hit were thinned out: in the full panel of roughly 83,000, 20% have a hit.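 Single-dose data. Exposure time 48 hours. Values below 10 considered active.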 Values without a mark were called inactive. Calls of active or inactive are those of the source.
# Legend:
# Experiment in all cases: NCI-60 one-dose screen, 48 h (100 = growth as untreated, 0 = no growth, -100 = all killed)
# Conditions in all cases: 10 µM unless noted
# [1] = test system: SR leukemia
# [2] = test system: RPMI-8226 leukemia
# [3] = test system: OVCAR-8 ovarian
# [4] = test system: OVCAR-5 ovarian
# [5] = test system: OVCAR-4 ovarian
# [6] = test system: SK-OV-3 ovarian
# [7] = test system: IGROV1 ovarian
# [8] = test system: OVCAR-3 ovarian
# [9] = test system: HS 578T breast
# [10] = test system: NCI/ADR-RES ovarian
# [11] = test system: T-47D breast
# [12] = test system: BT-549 breast
# [13] = test system: MDA-MB-435 melanoma
# [14] = test system: SW-620 colon
# [15] = test system: MCF7 breast
# [16] = test system: HCT-116 colon
# [17] = test system: HCC-2998 colon
# [18] = test system: KM12 colon
SMILES,growth [1],growth [2],growth [3],growth [4],growth [5],growth [6],growth [7],growth [8],growth [9],growth [10],growth [11],growth [12],growth [13],growth [14],growth [15],growth [16],growth [17],growth [18]
COc1ccc(Oc2ccc(/C=N/NC(=O)CSc3nc4ccccc4c(=O)n3-c3ccc(Cl)cc3)cc2)cc1,72.8%,85.1%,85.7%,81.2%,72.5%,66.3%,48.7%,-56.8% (active),-4.46% (active),51.1%,37.8%,89.4%,87.7%,44.4%,49.3%,13.3%,83.3%,77.2%
C=C(C=O)[C@@H]1CC[C@]2(C)[C@H](C(=O)C=C3[C@H]4C[C@](C)(C(=O)OC)CC[C@]4(C)CC[C@]32C)[C@@]1(C)CCC#N,-9.31% (active),-16.5% (active),13.5%,-25.7% (active),20.6%,102%,2.58% (active),-47.2% (active),-2.47% (active),-24.3% (active),19.3%,13.8%,-12.2% (active),4.74% (active),2.5% (active),-56% (active),-73% (active),3.36% (active)
N#Cc1cn(Cc2ccc(Cl)cc2Cl)c(C(=O)c2ccc(Br)cc2)c1N,99.5%,111%,84.5%,92%,100%,90.4%,97.3%,105%,90%,88.8%,87.8%,108%,95.6%,98.8%,87.2%,101%,108%,99.3%
CCO/C=N/C1=C(C#N)C(c2ccc(F)cc2)c2sc3c(C)cccc3c2O1 (stereo unspecified),17.3%,12.8%,23.9%,25.6%,51%,66.6%,18.7%,-6.49% (active),24.6%,12.1%,62.1%,20%,-31.2% (active),19.6%,14.6%,6.05% (active),18.7%,8.6% (active)
O=C(CSc1nnc(-c2ccc(Cl)cc2)n1-c1ccccc1)Nc1ccc(Br)cc1,13.3%,17.5%,-27.5% (active),2.37% (active),-1.23% (active),-35.9% (active),16.6%,-24.5% (active),17.8%,12.3%,8.35% (active),36.7%,27.2%,37.9%,38.6%,-64.2% (active),77.9%,45.4%
O=C1CCCc2nc(Nc3ccc(S(=O)(=O)Nc4ccc([N+](=O)[O-])cc4)cc3)ncc21,105%,100%,106%,111%,107%,109%,98%,98.9%,98.4%,105%,105%,117%,104%,102%,95.2%,108%,110%,98.3%
Cn1ccnc1C(=O)/C=C/C=C/c1ccc(C(=O)Nc2ccc(F)cc2)cc1,10.8%,-5.49% (active),13.6%,33.7%,45.7%,67.1%,10.5%,5.1% (active),39.1%,26.7%,28.2%,36.3%,4.45% (active),-2.98% (active),13.3%,-36.3% (active),66.4%,17.1%
COc1ccc(/C=C(\C#N)C(=O)N2c3ccccc3Sc3ccc(SC)cc32)cc1F,121%,95.6%,91.4%,86.5%,75.4%,100%,91.1%,93.4%,85%,92.7%,70.9%,104%,97.9%,95.2%,95.9%,91.2%,90.5%,95.3%
COc1cccc(N2CCN(c3ncnc4c3[nH]c3ccc(F)cc34)C[C@H]2C)c1,46.4%,19.2%,22%,91.4%,28%,68%,59.5%,69.4%,72.9%,17%,14.6%,-3.9% (active),19.4%,95.9%,37.2%,41.9%,96.8%,54.5%
O=C(Nc1ccc(F)c(F)c1)c1cc(-c2ccc(F)cc2F)ccc1O,32.8%,-11.4% (active),9.13% (active),12.1%,10%,6.7% (active),14.9%,7.32% (active),-0.443% (active),2.02% (active),3.6% (active),-1.22% (active),1.2% (active),12.3%,0.642% (active),6.45% (active),15.5%,0.724% (active)
COc1ccccc1-n1cc(C#N)c(N)c1C(=O)c1ccc(Cl)cc1,23.5%,88.3%,96.7%,109%,98.2%,101%,78%,63.7%,74.6%,41.1%,88.3%,92.7%,-16.7% (active),40.8%,32.3%,63.5%,68.2%,58.2%
O=C(CN1CCN(c2cc(=O)n(-c3ccccc3)c3ccccc23)CC1)Nc1nc(-c2ccccc2)cs1,51.3%,46.2%,69.8%,94.1%,23.3%,70.7%,67.5%,72.5%,82.9%,62.7%,16.6%,67.1%,73.4%,68.6%,27.6%,53.4%,81.8%,63%
CCc1ccc(SC2c3ccc(N(CC)CC)cc3Oc3nc(N)c(C#N)c(N)c32)cc1 (stereo unspecified),-0.413% (active),-29.6% (active),5.08% (active),-84.2% (active),7.28% (active),17.8%,-78% (active),-64.8% (active),9.11% (active),5.13% (active),-27.3% (active),65.9%,-0.759% (active),-24.8% (active),-84.9% (active),-83.1% (active),-83% (active),-57.9% (active)
CCN1CCN(Cc2ccc(C(=O)Nc3ccc(C)c(Oc4ccc(-c5[nH]nc6ncnc(N)c56)cc4)c3)cc2C(F)(F)F)CC1,11.3%,65.8%,96.7%,94.9%,87%,99.8%,82.1%,116%,64.9%,67.2%,100%,109%,82%,115%,70.6%,67%,117%,21.2%
NC(N)=Nc1ccc(Oc2cccc(Nc3cccc(C(F)(F)F)c3)c2)cn1,-46.9% (active),-41.5% (active),45.4%,50.4%,24.7%,67.8%,13.8%,-66.6% (active),52.8%,46.6%,37.3%,61.2%,-20.6% (active),-79.1% (active),-69.1% (active),-76.8% (active),-91.9% (active),-82.8% (active)
N#Cc1cccc(CN2CCc3ncn(Cc4ccc(Cl)cc4)c(=O)c3C2)c1,36.2%,22.4%,24.3%,23.8%,16.5%,22.8%,44.1%,21.7%,35.9%,14.7%,30.7%,29.7%,18.4%,33.2%,15.5%,19.5%,13.9%,29.7%
COc1cccc(O)c1/C=C(/C)c1ccc2c(OC)cccc2[o+]1,87.6%,109%,103%,106%,103%,106%,97%,116%,110%,100%,106%,95.7%,86.7%,96.7%,93.8%,101%,110%,101%
